# From PubChem BioAssay (NCATS)
# Inconclusive results are not listed. Active and inactive are the calls of the source. The call rests on the fitted dose curve; in most records, active means well fitted cell-killing curve with a large enough effect; inconclusive means small, poorly fitted or top-dose-only effect, or effect the other way; inactive means no such curve, though single readings can be large or run the other way.
# Assay: Quantitative High-Throughput drug screen in 47 multiple myeloma cell lines against the NCATS MIPE library collection: UTMC2_PLB cell viability assay (AID 1919868); further: nearly all actives have a fitted effect of over 55% in size
# Conditions: CellTiter-Glo ATP luminescence, 48 h; viability (% of DMSO control): at 45.8 µM (top of the series)
# Excerpt: PI: Beverly A. Mock Ph.D.
# Laboratory of Cancer Biology and Genetics,
# Center for Cancer Research, National Cancer Institute,
# National Institute of Health, Bethesda, Maryland
# Drug resistance and disease progression are common in multiple myeloma (MM) patients, underscoring the need for new therapeutic combinations. […] We hypothesized that effective combinations would reduce MYC expression and enhance p16 activity. […] These preclinical data identify potentially useful drug combinations for evaluation in drug-resistant MM and reveal potential mechanisms of combined drug sensitivity.
# Described herein is the primary MIPE qHTS used to cherrypick compounds. Validated compounds were then further tested for potential synergistic activiy.
# [1] Peat TJ, Gaikwad SM, Dubois W, Gyabaah-Kessie N, Zhang S, Gorjifard S, Phyo Z, Andres M, Hughitt VK, Simpson RM, Miller MA, Girvin AT, Taylor A, Williams D, D'Antonio N, Zhang Y, Rajagopalan A, Flietner E, Wilson K, Zhang X, Shinn P, Klumpp-Thomas C, McKnight C, Itkin Z, Chen L, Kazandijian D, Zhang J, Michalowski AM, Simmons JK, Keats J, Thomas CJ, Mock BA. Drug combinations identified by high-throughput screening promote cell cycle transition and upregulate Smad pathways in myeloma. Cancer Lett. 2023 Aug 1;568:216284. doi: 10.1016/j.canlet.2023.216284. Epub 2023 Jun 24. PMID: 37356470; PMCID: PMC10408729.
# SEQUENCE No. (e.g., 1, 2, 3, etc.); […] (e.g., Cells, Incubation, Reagent, etc.); VALUE and DESCRIPTION.
# 1; Cells; 5 uL; white, solid bottom 1536-well Greiner assay plate.
# 2; Compounds; 23 nL; Kalypsis pin tool (Wako USA) equipped with a 1536-well pin head to transfer to the assay plates.
# 3; Incubation; 48 hours; 37C incubation.
# 4; Reagent;5uL; CellTiter Glo (Promega).
# 5; Detector; 425V; Luminescence; Viewlux PerkinElmer.
# NOTES (numbers refer to Sequence numbers above)
# 1. The cell-based screening methods employed in this study were like those previously published. Briefly, the corresponding myeloma cell lines were screened in 1,536-well plates with 500 cells, 5-uL per well for inhibition of cell viability (assessed by measuring ATP levels with CellTiterGlo).
# 2. NCATS MIPE 4.0 library of approved and investigational drugs were added using the Kalypsis pin tool. Wells treated with DMSO only for 100% viability and media only for 0% viability were used as controls.
# 3. The assay plates were covered and incubated for 48 hours in a 37C, 5% CO2 incubator with controlled humidity.
# 4. After 48 hours, CellTilter-GloTM luminescent substrate mix (Promega) reagent was added to the assay plate and plates we incubated for 5 min at room temperature.
# 5. Signal was measured as median relative luminescence units on a ViewLux (PerkinElmer) multiplate reader.
# [1] Heske CM, Davis MI, Baumgart JT, Wilson K, Gormally MV, Chen L, Zhang X, Ceribelli M, Duveau DY, Guha R, Ferrer M, Arnaldez FI, Ji J, Tran HL, Zhang Y, Mendoza A, Helman LJ, Thomas CJ. Matrix Screen Identifies Synergistic Combination of PARP Inhibitors and Nicotinamide Phosphoribosyltransferase (NAMPT) Inhibitors in Ewing Sarcoma. Clin Cancer Res. 2017 Dec 1;23(23):7301-7311. doi: 10.1158/1078-0432.CCR-17-1121. Epub 2017 Sep 12. PMID: 28899971; PMCID: PMC6636827.
# Potency means the concentration at half of the fitted maximal effect.
Structure (SMILES),Potency,viability (% of DMSO control)
COc1cc([C@@H]2c3cc4c(cc3[C@H](O)[C@H]3COC(=O)[C@@H]23)OCO4)cc(OC)c1OC,209 nM (active),–
COc1ccc([C@@H]2CNC(=O)C2)cc1OC1CCCC1,6620 nM (active),–
CC(C)C[C@H](NC(=O)CNC(=O)c1cc(Cl)ccc1Cl)B1OC(=O)CC(CC(=O)O)(C(=O)O)O1 (stereo not given in full),526 nM (active),–
NC(=O)c1ncn([C@@H]2O[C@H](CO)[C@@H](O)[C@@H]2O)c1O,–,183% (inactive)
CC(=O)NCC(=O)N1[C@H]2CC[C@H]1c1cc(Nc3ncc(C(F)(F)F)c(NC4CCC4)n3)ccc12,118 nM (active),–
COc1cccc2c1C(=O)c1c(O)c3c(c(O)c1C2=O)C[C@@](O)(C(C)=O)C[C@H]3O[C@H]1C[C@H](N)[C@H](O)[C@H](C)O1,11.8 nM (active),–
CN1C(C(=O)Nc2ccccn2)=C(O)c2sc(Cl)cc2S1(=O)=O,4690 nM (active),–
O=C(Nc1cc2cc[nH]c2cn1)c1ccccc1,13200 nM (active),–
CN1CCc2c(c3ccccc3n2Cc2ccc(C(=O)NO)cc2)C1,2640 nM (active),–
CC[C@H]1OC(=O)[C@H](C)[C@@H](O[C@H]2C[C@@](C)(OC)[C@@H](O)[C@H](C)O2)[C@H](C)[C@@H](O[C@@H]2O[C@H](C)C[C@H](N(C)C)[C@@H]2O)[C@](C)(OC)C[C@@H](C)C(=O)[C@H](C)[C@@H](O)[C@]1(C)O,–,120% (inactive)
C[C@H](NCc1ccc2c(c1)nc(NC(=O)c1ccc(-c3cn[nH]c3)s1)n2CCc1ccccc1)C(C)(C)C,935 nM (active),–
Nc1nc(N)c2nc(-c3cccc(O)c3)c(-c3cccc(O)c3)nc2n1,3720 nM (active),–
COc1cc(C(C)C)c(Oc2cnc(NC(CO)CO)nc2N)cc1I,–,201% (active)
COc1ccc(C[C@@H](C)[C@@H](C)Cc2ccc(OC)c(OC)c2)cc1OC,209 nM (active),–
CC(C=CC(=O)NO)=C[C@@H](C)C(=O)c1ccc(N(C)C)cc1,235 nM (active),–
Nc1cccc2c1C(=O)N(C1CCC(=O)NC1=O)C2=O (stereo not given),–,186% (inactive)
CCN(CC)CCCCNc1ncc2c(n1)N(C)C(=O)N(c1c(Cl)c(OC)cc(OC)c1Cl)C2,–,99.3% (inactive)
COc1ccc(C=Cc2cc(OC)c(OC)c(OC)c2)cc1NC(=O)[C@H](N)CO,1 nM (active),–
C=CCNC1=C2C[C@@H](C)C[C@H](OC)[C@@H](O)[C@@H](C)C=C(C)[C@H](OC(N)=O)[C@@H](OC)C=CC=C(C)C(=O)NC(=CC1=O)C2=O,1320 nM (active),–
c1cc(N[C@@H]2CCNC2)nc(-c2cnc3ccc(-c4cn[nH]c4)cn23)c1,4690 nM (active),–

Structure (SMILES),Potency,viability (% of DMSO control)
C[C@@H]1C(=O)O[C@H]2CC34[C@H]5C[C@@H](C(C)(C)C)C36[C@H](OC(=O)[C@@H]6O)O[C@@]4(C(=O)O5)[C@]21O (stereo not given in full),–,121% (inactive)
CCc1ccc(C(=O)Nc2cc(CN3CCN(C)CC3)cc(C(F)(F)F)c2)cc1C#Cc1cnc2ccnn2c1,11800 nM (active),–
CC[C@@]1([C@@H]2O[C@@H]([C@H]3O[C@@](O)(CO)[C@H](C)C[C@H]3C)C[C@H]2C)CC[C@H]([C@]2(C)CC[C@]3(C[C@H](O)[C@@H](C)[C@@H]([C@@H](C)[C@@H](OC)[C@H](C)C(=O)O)O3)O2)O1,182 nM (active),–
COC1=C(OC)C(=O)C(CC=C(C)CCC=C(C)CCC=C(C)CCC=C(C)CCC=C(C)CCC=C(C)CCC=C(C)CCC=C(C)CCC=C(C)CCC=C(C)C)=C(C)C1=O,–,183% (inactive)
Cn1cnc(=N)c2[nH]cnc21,93.5 nM (active),–
CCCNS(=O)(=O)Nc1ncnc(OCCOc2ncc(Br)cn2)c1-c1ccc(Br)cc1,–,172% (inactive)
CS(=O)(=O)N1CCc2c(-c3cnc(N)nc3)nc(N3CCOCC3)nc21,1 nM (active),–
O=C(C=CC=Cc1ccc2c(c1)OCO2)N1CCCCC1,–,157% (inactive)
COc1ccnc2[nH]cc(C(=O)C(=O)N3CCN(C(=O)c4ccccc4)C[C@@H]3C)c12,–,141% (inactive)
COc1cc(OC)cc(-c2ccc3ncc4ccc(=O)n(-c5ccc(N6CCNCC6)c(C(F)(F)F)c5)c4c3c2)c1,2960 nM (active),–
O=C(CN1C(=O)C2(CCCC2)NC[C@H]1c1cc(F)cc(F)c1)Nc1ccc2c(c1)C[C@@]1(C2)C(=O)Nc2ncccc21,–,155% (inactive)
COc1cccc2c1C(=O)c1c(O)c3c(c(O)c1C2=O)C[C@@](O)(C(=O)CO)C[C@H]3O[C@H]1C[C@H](N)[C@H](O)[C@H](C)O1,118 nM (active),–
CN(C)CCN1C(=O)c2cccc3cc(N)cc(c23)C1=O,5900 nM (active),–
CC(C)(C)c1nc2c3cc[nH]c(=O)c3c3cc(F)ccc3c2[nH]1,187 nM (active),–
CN(C)c1ccc(C(=O)NCCCCCCC(=O)NO)cc1,332 nM (active),–
C=CC(=O)Nc1ccc2ncnc(Nc3ccc(OCc4cccc(F)c4)c(Cl)c3)c2c1,743 nM (active),–
O=C1NCCc2[nH]c(-c3ccncc3)cc21,3720 nM (active),–
C=CCNc1c(O)cc2c(O)c1C[C@@H](C)C[C@H](OC)[C@@H](O)[C@@H](C)C=C(C)[C@H](OC(N)=O)[C@@H](OC)C=CC=C(C)C(=O)N2,418 nM (active),–
COc1cc(C[C@@H](CO)[C@H](CO)Cc2ccc(O)c(OC)c2)ccc1O,1320 nM (active),–
CN(C)CC(=O)N1CCC(c2ccc(NC(=O)c3ncc(C#N)[nH]3)c(C3=CCCCC3)c2)CC1,18700 nM (active),–
